From PubChem BioAssay (NCATS)
Records with an inconclusive call do not appear. A call without a number means that no potency is given here. Activity calls are given as the source filed them. Calls follow the shape of the dose curve; as a rule, active = well fitted cell-killing curve with a large enough effect; inconclusive = small, poorly fitted or top-dose-only effect; inactive = flat fitted curve, though single readings scatter.

Test: Quantitative highthroughput screen to assess conditional lethalithy of NOMO1 cells grown in RPMI1640 with untreated serum (RPMI+s) (AID 1963876); also: nearly all actives have a fitted effect of over 35% in size
Details: NOMO1 AML cells in RPMI+serum, CellTiter-Glo viability, 48 h; series mostly up to 45.8 µM
Excerpt: Assay Provider: Jason Cantor Ph.D.
Department of Biochemistry
University of Wisconsin-Madison, Madison, WI, USA
Chemical screening studies have identified drug sensitivities across hundreds of cancer cell lines but most putative therapeutics fail to translate. Discovery and development of drug candidates in models that more accurately reflect nutrient levels in human blood is a major challenge. Here we performed high-throughput screens in conventional versus Human Plasma-Like Medium (HPLM) to identify compounds that were "missed" when screening using the artificial culture condition. Sets of conditional anticancer compounds spanned phases of clinical development and included non-oncology drugs were assessed. […] We also traced conditional phenotypes for several chemotherapeutics to availability of HPLM-specific metabolites and confirmed others for compounds whose reported targets are encoded by nonessential genes. Our findings establish generalizable strategies for exploiting conditional lethality in HPLM to reveal therapeutic candidates and mechanisms of action in cancer cells.
Described herein are the results of each viability screens against three cell lines: NOMO1 (an acute myeloid leukemia cell line); P12-Ichikawa (a T-cell acute lymphoblastic leukemia); and SEM (a B-cell ALL). Each assay was screened using 3 different cell culture media: homemade human plasma-Like medium with 10% dialyzed fetal bovine serum (HPLM+ds); RPMI1640 with 10% untreated FBS and 5mM glucose (RPMI+s); and RPMI1640 with 10% dialyzed fetal bovine serum and 5 mM glucose (RPMI+ds).
PROTOCOL TABLE (as described by Inglese J, Shamu CE and Guy RK. 2007)
SEQUENCE No. (e.g., 1, 2, 3, etc.); […] (e.g., Cells, Incubation, Reagent, etc.); VALUE and DESCRIPTION.
1; Cells; 5 uL; white, solid bottom 1536-well Greiner assay plate.
2; Compounds; 23 nL; Kalypsis pin tool (Wako USA) equipped with a 1536-well pin head to transfer to the assay plates.
3; Incubation; 48 hours; 37C incubation.
4; Reagent; 3 uL; CellTiter Glo (Promega).
5; Incubation; 5 min, room temperature
6; Detection; Luminescence, Viewlux PerkinElmer.
NOTES (numbers refer to Sequence numbers above)
1. Briefly, 5 ul of cell reagent was dispensed using a Multidrop Combi Dispenser. The NOMO1 and SEM cells were plated at 500 cells/well and the P12-Ichikawa line at 1000 cells/well.
2. After seeding the cells, 23 nL of MIPE 4.1 library compounds (in DMSO) were added to each plate using a Kalypsys 1536 Pintool dispenser. Bortezomib at final concentration of […] and DMSO were added to each plate as positive and negative controls respectively. For each screen, MIPE 4.1 compounds were added over an eleven-point concentration range […] in 3-fold dilutions.
3. Each plate was covered with a stainless steel gasketed lid to prevent evaporation and incubated for 48 hour at 37C, 95% relative humidity, and 5% CO2.
4-5. Three microliter CellTilter-GloTM luminescent substrate mix (Promega) reagent was added to the assay plate and incubated at room temperature for 5 min.
6. The luminescence signal was measured using a ViewLux (PerkinElmer) multiplate reader with a 2 second exposure time per plate. Data for each compound were normalized as percent viability such that measurements for DMSO and the empty well controls in each plate were defined as 100% and 0%, respectively.
Potency is read from the fitted curve at half-maximal effect.

| Compound | Potency |
| --- | --- |
| CC(C)N(CCNC(=O)CN1CCCC1=O)C(C)C | inactive |
| CC(C)(O)C=CC(=O)[C@](C)(O)[C@H]1[C@H](O)C[C@]2(C)[C@@H]3CC=C4[C@@H](C=C(O)C(=O)C4(C)C)[C@]3(C)C(=O)C[C@@]12C | 187 nM (active) |
| NC1CC1c1ccccc1 (stereo not given) | inactive |
| O=C(Nc1ccncc1)C(=O)c1cn(Cc2ccc(Cl)cc2)c2ccccc12 | 132 nM (active) |
| O=c1[nH]c2ccccc2n1C1CCN(Cc2ccc(-c3[nH]c4cc5ncnc5cc4nc3-c3ccccc3)cc2)CC1 | inactive |
| C#CCN(C)[C@H](C)Cc1ccccc1 | inactive |
| COc1cc(C(=O)N2CC[C@@H](O)[C@@H](N)C2)cc2nc(-c3cc4ccccc4n3CC3CC3)n(C)c12 | 933 nM (active) |
| CC1=C2C[C@@H]3[C@@H](CC=C4C[C@@H](O)CC[C@@]43C)[C@@H]2CC[C@]12O[C@H]1C[C@H](C)CN[C@H]1[C@H]2C | inactive |
| Cc1ccccc1-n1c(Cn2ncc3c(N)ncnc32)nc2cccc(C)c2c1=O | 372 nM (active) |
| CC(=O)N(C)c1cccc(-c2ccnc3c(C(=O)c4cccs4)cnn23)c1 | inactive |
| CCNC(=O)CC1N=C(c2ccc(Cl)cc2)c2cc(OC)ccc2-n2c(C)nnc21 (stereo not given) | inactive |
| Cc1c(N)nc([C@H](CC(N)=O)NC[C@@H](N)C(N)=O)nc1C(=O)N[C@H](C(=O)N[C@@H](C)[C@H](O)[C@@H](C)C(=O)N[C@@H](C(=O)NCCc1nc(-c2nc(C(=O)NCCC[S+](C)C)cs2)cs1)[C@@H](C)O)C(O[C@H]1O[C@H](CO)[C@H](O)[C@@H](O)[C@@H]1O[C@H]1O[C@H](CO)[C@@H](O)[C@H](OC(N)=O)[C@H]1O)c1cnc[nH]1 (stereo not given in full) | 1180 nM (active) |
| Cc1nc(-c2ccc(-c3ccc(C(=O)N4CCc5cc6c(cc54)C4(CCN(C)CC4)CO6)cc3)c(C)c2)no1 | inactive |
| COC[C@H]1OC(=O)c2coc3c2[C@@]1(C)C1=C(C3=O)C2CCC(=O)[C@@]2(C)C[C@H]1OC(C)=O (stereo not given in full) | inactive |
| COc1ccc2c(c1)CN(C)CC2c1ccc(Cl)c(Cl)c1 (stereo not given) | 23500 nM (active) |
| CN[C@@H]1Cc2cccc3[nH]c(=O)n(c23)C1 | inactive |
| CNC(=O)c1ccc(N2C(=S)N(c3ccc(C#N)c(C(F)(F)F)c3)C(=O)C23CCC3)cc1F | inactive |
| COc1cc2cc(c1Cl)N(C)C(=O)C[C@H](OC(=O)C(C)C)[C@]1(C)O[C@H]1[C@H](C)[C@@H]1C[C@@](O)(NC(=O)O1)[C@H](OC)C=CC=C(C)C2 | inactive |
| O=C(N[C@H]1CN2CCC1CC2)c1ccc(Cl)cc1 | inactive |
| CC(O)=C(C#N)C(=O)Nc1cc(Br)ccc1Br | inactive |

| Compound | Potency |
| --- | --- |
| CCCCCC[C@H]1C(=O)O[C@H](C)[C@H](NC(=O)c2cccc(NC=O)c2O)C(=O)O[C@@H](C)[C@@H]1OC(=O)CC(C)C | inactive |
| Cn1cc(C2=C(c3cn(C4CCN(Cc5ccccn5)CC4)c4ccccc34)C(=O)NC2=O)c2ccccc21 | inactive |
| c1ccc(CCCN2CCN(CCOC(c3ccccc3)c3ccccc3)CC2)cc1 | inactive |
| CCOC(=O)c1c(C(C#N)=CN)c2ccc(Cl)c(Cl)c2n1C | inactive |
| C[C@@H]1[C@@H](CC(C[C@H]2O[C@@H]3O[C@]4(C)CC[C@@H]5[C@H](C)CC[C@@H]([C@H]2C)[C@@]35OO4)C[S+](=O)([O-])c2ccc(COC(=O)N(C)C)cc2)O[C@@H]2O[C@]3(C)CC[C@H]4[C@H](C)CC[C@@H]1[C@@]24OO3 (stereo not given in full) | 833 nM (active) |
| COc1ccc2c(c1)[C@]13CCCCC1C(C2)N(C)CC3 (stereo not given in full) | inactive |
| C#CC1(O)CCC2C3CCC4=CC(=O)CCC4(C)C3CCC21C (stereo not given) | inactive |
| Oc1ccc2c3c1O[C@H]1c4[nH]c5c(c4C[C@@]4(O)[C@@H](C2)N(CC2CC2)CC[C@]314)C[C@@]1(O)[C@H]2Cc3ccc(O)c4c3[C@@]1(CCN2CC1CC1)[C@H]5O4 | inactive |
| C=C1C[C@H]2[C@H]3CCC(=O)[C@@]3(C)CC[C@@H]2[C@@]2(C)C=CC(=O)C=C12 | inactive |
| COc1ccc(C(=O)c2c(C)n(CCN3CCOCC3)c3cc(I)ccc23)cc1 | 935 nM (active) |
| CC(=Cc1csc(C)n1)[C@@H]1C[C@H]2O[C@@H]2CCC[C@H](C)[C@@H](O)[C@@H](C)C(=O)C(C)(C)[C@@H](O)CC(=O)O1 | inactive |
| COC1=C[C@@H]2[C@@H]3Cc4ccc(OC)c(O)c4[C@]2(CCN3C)CC1=O | inactive |
| CC(=CCCC1=CCC(C2=CC(=O)OC2O)OC1O)CCC1=C(C)CCCC1(C)C (stereo not given) | inactive |
| C[C@]12CC[C@H]3[C@@H](CCC4=CC(=O)CC[C@@]43C)[C@H]1CC[C@H]2O | inactive |
| Cc1cccc(C)c1NC(=O)CN1CCCC1=O | inactive |
| C[C@]12CC[C@H]3[C@@H](CCC4=CC(=O)CC[C@@]43C)[C@H]1CC[C@H]2OC(=O)CCC1CCCC1 | inactive |
| O=[N+]([O-])c1ncc[nH]1 | inactive |
| C[C@H]1CCCC=CC2C[C@H](O)C[C@@H]2[C@H](O)C=CC(=O)O1 (stereo not given in full) | inactive |
| COC1(CS(=O)c2ccccc2)CCN(CCc2c[nH]c3ccc(F)cc23)CC1 (stereo not given) | inactive |
| O=c1[nH]c2ccc(Cl)cc2c(N[C@@H]2CN3CCC2CC3)c1-c1nc2ccccc2[nH]1 | 132 nM (active) |
